{
  "source": "PubChem BioAssay (EPA / NIEHS)",
  "note": "Inconclusive results are not listed. Activity calls are given as the source filed them. How the source made its calls: active means hit-call score of the fitted dose curve at least 0.9, where 1 is the maximum; inconclusive means response in the unintended direction; inactive means score below 0.9.",
  "data": [
    {"target": "human RAR-related Orphan Receptor gamma (RORg), RORC (gene 6097) (UniProt P51449)", "sequence (P51449 whole entry, looked up)": "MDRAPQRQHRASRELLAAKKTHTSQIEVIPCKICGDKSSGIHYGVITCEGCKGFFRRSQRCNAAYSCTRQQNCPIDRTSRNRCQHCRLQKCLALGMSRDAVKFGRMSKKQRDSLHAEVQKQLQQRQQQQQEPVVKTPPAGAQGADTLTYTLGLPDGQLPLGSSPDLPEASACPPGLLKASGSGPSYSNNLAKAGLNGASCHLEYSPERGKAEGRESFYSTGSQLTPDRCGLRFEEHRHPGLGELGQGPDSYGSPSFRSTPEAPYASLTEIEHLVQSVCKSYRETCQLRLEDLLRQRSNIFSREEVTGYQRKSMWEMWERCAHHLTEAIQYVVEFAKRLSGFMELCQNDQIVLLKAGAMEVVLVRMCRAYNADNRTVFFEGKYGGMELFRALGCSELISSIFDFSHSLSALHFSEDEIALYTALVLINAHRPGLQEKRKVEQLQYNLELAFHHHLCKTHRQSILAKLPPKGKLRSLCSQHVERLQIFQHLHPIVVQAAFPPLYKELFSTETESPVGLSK", "assay": "ATG_RORg_TRANS: Attagene TRANS-FACTORIAL HepG2 Assay for human RAR-related Orphan Receptor gamma (RORg) (AID 2283011)", "experimental": "ATG_TRANS is a cell-based, multiplexed-readout assay that uses HepG2, a human liver cell line, with measurements taken at 24 hours after chemical dosing in a 24-well plate.ATG_RORg_TRANS is one of 30 assay component(s) measured or calculated from the ATG_TRANS assay. It is designed to make measurements of mRNA induction, a form of inducible reporter, as detected with fluorescence intensity signals by Reverse transcription polymerase chain reaction (RT-PCR) and Capillary electrophoresis technology.Data from the assay component ATG_RORg_TRANS was analyzed into 1 assay endpoint. This assay endpoint, ATG_RORg_TRANS, was analyzed in the positive analysis fitting direction relative to DMSO as the negative control and baseline of activity. Using a type of inducible reporter, measures of mRNA for gain-of-signal activity can be used to understand the reporter gene at the transcription factor-level as they relate to the gene RORC. Furthermore, this assay endpoint can be referred to as a primary readout, because this assay has produced multiple assay endpoints where this one serves a reporter gene function. To generalize the intended target to other relatable targets, this assay endpoint is annotated to the nuclear receptor intended target family, where the subfamily is orphan.\nHuman liver HepG2 cells are transiently transfected with multiple reporter transcription units (MRTUs) in 6-well plates using FuGene 6 reagent (Roche; 3 ml FuGene/1 mg DNA). The MRTU constructs are regulated by a cis-regulating element (promoter). […] A major difference between the CIS and TRANS system is that in CIS activities of endogenous TFs are measured, whereas the TRANS assay evaluates changes in activities of exogenous, chimeric NR-Gal4 proteins. […] At the end of 24 hour incubation, total RNA was isolated using TriZol reagent (Invitrogen). The isolated RNA is then reverse-transcribed using oligo(dT) primer and Mo-MLV reverse transcriptase (Invitrogen) with DNAse I (Ambion) treatment for 30 min. The one-tenth of the produced cDNA was amplified by PCR using Taq DNA polymerase (Invitrogen) and two reporter sequence-specific primers. The PCR products were fluorescently labeled by primer extension with 6-arboxyfluorescein (6-FAM) 5'-labeled reporter sequence-specific primer (2 min at 95 C, 20 s at 68 C and 10 min at 72 C) and these products were digested with 5U of HpaI (New England Biolabs) for 2h at 37 C. The fragments were purified using Qiaquick PCR columns (Qiagen), analyzed on an ABI 3130xL genetic analyzer (Applied Biosystems) with peak positions identified by using a set of X-rhodamine (ROX)-labeled MapMarker1000 molecular weight standards (BioVentures). The raw capillary electrophoresis data was processed using Attagraph software (Attagene).", "values": [
      {"smiles": "O=C(Oc1ccccc1)c1ccccc1", "outcome": "inactive"},
      {"smiles": "Cc1cc(-n2nc3ccc(Cl)cc3n2)c(O)c(C(C)(C)C)c1", "outcome": "inactive"},
      {"smiles": "O=[N+]([O-])c1ccc2nc[nH]c2c1", "outcome": "inactive"},
      {"smiles": "O=S(=O)(O)c1cccc2ccccc12", "outcome": "inactive"},
      {"smiles": "CC/C=C\\CCO", "outcome": "inactive"},
      {"smiles": "CC(=O)OC(C)(C)Cc1ccccc1", "outcome": "inactive"},
      {"smiles": "COC(=O)c1ccccc1", "outcome": "inactive"},
      {"smiles": "COC(OC)C(C)c1ccccc1", "note": "(stereo not given)", "outcome": "inactive"},
      {"smiles": "CCCCCCCCCC/C=C/C1CC(=O)OC1=O", "note": "(stereo not given)", "outcome": "inactive"},
      {"smiles": "O=C(O)c1ccccc1C(=O)O", "outcome": "inactive"},
      {"smiles": "CN1CCCC1", "outcome": "inactive"},
      {"smiles": "[O-][n+]1ccc(Cl)cc1", "outcome": "inactive"},
      {"smiles": "Cc1cc2nc3c(=O)[nH]c(=O)nc-3n(C[C@H](O)[C@H](O)[C@H](O)CO)c2cc1C", "outcome": "inactive"},
      {"smiles": "O=C(O)c1cc(Cl)cc(Cl)c1O", "outcome": "inactive"},
      {"smiles": "CCC(C)=NO", "outcome": "inactive"},
      {"smiles": "CCC(C)(CCC(C)C)C(=O)O", "note": "(stereo not given)", "outcome": "inactive"},
      {"smiles": "CC/C=C\\CC/C=C/C(OCC)OCC", "outcome": "inactive"},
      {"smiles": "CC(C)CC(=O)CC(C)C", "outcome": "inactive"},
      {"smiles": "COCCCN", "outcome": "inactive"},
      {"smiles": "C=CCOCC(CC)(CO)COCC=C", "outcome": "inactive"},
      {"smiles": "CC/C=C\\CCCCCO", "outcome": "inactive"},
      {"smiles": "O=C(CC(C(=O)OC1CCCCC1)S(=O)(=O)O)OC1CCCCC1", "note": "(stereo not given)", "outcome": "inactive"},
      {"smiles": "COc1ccccc1OCC(O)CO", "note": "(stereo not given)", "outcome": "inactive"},
      {"smiles": "CCOC(=O)CC(=O)OCC", "outcome": "inactive"},
      {"smiles": "CCCC(=O)OC/C=C(\\C)CCC=C(C)C", "outcome": "inactive"},
      {"smiles": "O=[N+]([O-])c1ccccc1C(F)(F)F", "outcome": "inactive"},
      {"smiles": "CCC(=O)OCc1ccc(OC)cc1", "outcome": "inactive"},
      {"smiles": "CC/C=C/CCO", "outcome": "inactive"},
      {"smiles": "Brc1ccc(Oc2ccc(Br)cc2)cc1", "outcome": "inactive"},
      {"smiles": "Oc1cccc2ccccc12", "outcome": "inactive"},
      {"smiles": "CC(=O)CCc1ccccc1", "outcome": "inactive"},
      {"smiles": "Clc1ccccn1", "outcome": "inactive"},
      {"smiles": "CC(C)=CCOC(=O)c1ccccc1", "outcome": "inactive"},
      {"smiles": "Cc1cc(C)c(S(=O)(=O)O)cc1N=Nc1cc(S(=O)(=O)O)c2ccccc2c1O", "outcome": "inactive"},
      {"smiles": "NC(=O)c1ccc(N)cc1", "outcome": "inactive"},
      {"smiles": "CC=CC(=O)O", "outcome": "inactive"},
      {"smiles": "COc1cccc(OC)c1C(=O)O", "outcome": "inactive"},
      {"smiles": "OCCc1ccccn1", "outcome": "inactive"},
      {"smiles": "CC(C)CC(=O)CC(C)CC(C)C", "note": "(stereo not given)", "outcome": "inactive"},
      {"smiles": "C=C1CC[C@H]2C[C@@H]1C2(C)C", "outcome": "inactive"}
    ]}
  ]
}
